Reference: PubChem BioAssay (NCATS)
Inconclusive results are not listed. A call without a number means that no potency is given here. Unmarked numbers belong to inactive results. Calls of active or inactive are those of the source. The call rests on the fitted dose curve; in most records, active means well fitted curve in the direction sought with a large enough effect; inconclusive means small, poorly fitted or top-dose-only effect, or another doubt; inactive means no such curve, though single readings can be large; an effect the other way counts as inactive or inconclusive.

assay: NS1 protein of Zika virus - qHTS assay to identify small molecule inhibitors in human HEK 293 cells (AID 1347053); settings: HEK293 ZIKV MR766 infection, NS1 TR-FRET, 24 h; series mostly up to 46.1 µM; further: nearly all actives have a fitted effect of over 55% in size
Procedure, shortened: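 TR-FRET signal from two anti-ZIKV NS1 antibodies quantified NS1 in HEK 293 cells 24 h after MR766 infection at MOI = 0.5; compounds were added 1 h before virus. Uninfected cells and infected cells defined the NS1 normalization range.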

Row | Structure (SMILES) | Potency
1 | CN(C)CCOC(=O)C(c1ccccc1)C1(O)CCCC1 (configuration not stated) | inactive
2 | O=C(O)P(=O)(O)O | inactive
3 | CC1(COc2ccc(CC3SC(=O)NC3=O)cc2)CCCCC1 (configuration not stated) | inactive
4 | COc1cc(NS(=O)(=O)c2ccc(N)cc2)ncn1 | inactive
5 | Cc1ccc(S(=O)(=O)NC(=O)NC2CCCC2)cc1 | inactive
6 | O=[N+]([O-])c1cccc(S(=O)(=O)NCCNS(=O)(=O)c2cccc([N+](=O)[O-])c2)c1 | inactive
7 | c1ccc(-c2nc[nH]c2-c2ccccc2)cc1 | inactive
8 | CCc1ccc(C(=O)C(C)CN2CCCCC2)cc1 (configuration not stated) | inactive
9 | C=C[C@@]1(C)CC(=O)[C@]2(O)[C@@]3(C)[C@@H](O)CCC(C)(C)[C@@H]3[C@H](O)[C@H](OC(C)=O)[C@@]2(C)O1 | inactive
10 | CN1CCN(C2=Nc3ccccc3Sc3ccc(Cl)cc32)CC1 | inactive
11 | CCN(CC)CCNC(=O)COc1ccc(OC)cc1 | inactive
12 | CCCCCCCCCCCCCC(=O)OC(C)C | inactive
13 | Cc1nc(-c2ccc(Cl)cc2)oc1COC(C)(C)C(=O)O | inactive
14 | O=C(O)CCc1nc2ccccc2[nH]1 | inactive
15 | CCOc1ccc(NC(C)=O)cc1 | inactive

assay: qHTS of pediatric cancer cell lines to identify multiple opportunities for drug repurposing: Primary screen for TC32 cells (AID 1347089); settings: TC32 Ewing sarcoma viability, CellTiter-Glo luminescence, 48 h; series mostly up to 45.8 µM; further: nearly all actives have a fitted effect of over 60% in size
Procedure, shortened: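 A viability screen of TC32 cells was run over 48 h, with primary MIPE doses spanning 0.78 nM–46 µM and NPC doses 0.59 nM–46 µM. ATP luminescence (CellTiter-Glo) served as the read-out.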

Row | Structure (SMILES) | Potency | activity change, negative = cytotoxic
16 | O=C(CN1CCN(Cc2ccc3c(c2)OCO3)CC1)N1c2ccccc2Sc2ccccc21 | inactive | –
17 | NS(=O)(=O)Cc1noc2ccccc12 | inactive | –
18 | OC[C@H]1O[C@@H](Oc2ccc(O)cc2)[C@H](O)[C@@H](O)[C@@H]1O | inactive | –
19 | NCc1ccccc1Sc1ccccc1CO | inactive | –
20 | CCC1NC(=O)c2cc(S(N)(=O)=O)c(Cl)cc2N1 (configuration not stated) | inactive | –
21 | CC(=O)NO | inactive | –
22 | O=C(Nc1ccc([N+](=O)[O-])cc1)Nc1ccc([N+](=O)[O-])cc1 | inactive | –
23 | C#C[C@]1(O)CC[C@H]2[C@@H]3CCC4=CC(=O)CC[C@@H]4[C@H]3CC[C@@]21CC | inactive | –
24 | Cc1ncc(CO)c(C=O)c1O | inactive | –
25 | COc1cc(C(=O)NCc2ccc(OCCN(C)C)cc2)cc(OC)c1OC | inactive | –
26 | Nc1ccc(S(=O)(=O)NCc2ccccc2)cc1 | inactive | –
27 | CCCCCCCCCCCCSCCOCCO | inactive | –
28 | O=C(O)CCNC(=O)c1ccccc1 | inactive | –
29 | OCc1ccccn1 | inactive | –
30 | NS(=O)(=O)c1ccc(Cl)c(S(N)(=O)=O)c1 | inactive | –
31 | CCCN(CCC)S(=O)(=O)c1ccc(C(=O)O)cc1 | inactive | –
32 | CC1CCc2c(N3CCC(O)CC3)c(F)cc3c(=O)c(C(=O)O)cn1c23 (configuration not stated) | inactive | –
33 | CC(=O)NCCCCCC(=O)O | inactive | –

Row | Structure (SMILES) | Potency | activity change, negative = cytotoxic
34 | COc1ccc2c(c1)c1c3n2CCN(C)C3=NCC1 | inactive | –
35 | CCN(CC)CCOc1ccccc1C(=O)CCc1ccccc1 | inactive | –
36 | CCN[C@@H]1C[C@H](N)[C@@H](OC2OC(CN)=CCC2N)[C@H](O)[C@H]1O[C@H]1OC[C@](C)(O)[C@H](NC)[C@H]1O (some centres not stated) | – | 2.31% [at 0.594 µM]
37 | CN(C)CCOC(=O)C(c1ccccc1)C1(O)CCCC1 (configuration not stated) | inactive | –
38 | O=C(O)P(=O)(O)O | inactive | –
39 | CC1(COc2ccc(CC3SC(=O)NC3=O)cc2)CCCCC1 (configuration not stated) | inactive | –
40 | COc1cc(NS(=O)(=O)c2ccc(N)cc2)ncn1 | inactive | –
41 | Cc1ccc(S(=O)(=O)NC(=O)NC2CCCC2)cc1 | inactive | –
42 | O=[N+]([O-])c1cccc(S(=O)(=O)NCCNS(=O)(=O)c2cccc([N+](=O)[O-])c2)c1 | inactive | –
43 | c1ccc(-c2nc[nH]c2-c2ccccc2)cc1 | inactive | –
44 | CCc1ccc(C(=O)C(C)CN2CCCCC2)cc1 (configuration not stated) | inactive | –
45 | C=C[C@@]1(C)CC(=O)[C@]2(O)[C@@]3(C)[C@@H](O)CCC(C)(C)[C@@H]3[C@H](O)[C@H](OC(C)=O)[C@@]2(C)O1 | inactive | –
46 | CN1CCN(C2=Nc3ccccc3Sc3ccc(Cl)cc32)CC1 | inactive | –
47 | CCN(CC)CCNC(=O)COc1ccc(OC)cc1 | inactive | –
48 | CCCCCCCCCCCCCC(=O)OC(C)C | inactive | –
49 | Cc1nc(-c2ccc(Cl)cc2)oc1COC(C)(C)C(=O)O | inactive | –
50 | O=C(O)CCc1nc2ccccc2[nH]1 | inactive | –
51 | CCOc1ccc(NC(C)=O)cc1 | inactive | –

assay: qHTS of pediatric cancer cell lines to identify multiple opportunities for drug repurposing: Primary screen for DAOY cells (AID 1347090); settings: DAOY medulloblastoma viability, CellTiter-Glo luminescence, 48 h; series mostly up to 46 µM; further: nearly all actives have a fitted effect of over 55% in size
Procedure, shortened: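 Cell viability, CellTiter-Glo luminescence; 500-1,000 cells/well, 8- or 11-point titration, 48 h compound exposure at 37 degrees C, 5% CO2. Controls: DMSO neutral, bortezomib 2.3 µM final as positive.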

Row | Structure (SMILES) | Potency | activity change, negative = cytotoxic
52 | O=C(CN1CCN(Cc2ccc3c(c2)OCO3)CC1)N1c2ccccc2Sc2ccccc21 | inactive | –
53 | NS(=O)(=O)Cc1noc2ccccc12 | inactive | –
54 | OC[C@H]1O[C@@H](Oc2ccc(O)cc2)[C@H](O)[C@@H](O)[C@@H]1O | inactive | –
55 | NCc1ccccc1Sc1ccccc1CO | inactive | –
56 | CCC1NC(=O)c2cc(S(N)(=O)=O)c(Cl)cc2N1 (configuration not stated) | inactive | –
57 | CC(=O)NO | inactive | –
58 | O=C(Nc1ccc([N+](=O)[O-])cc1)Nc1ccc([N+](=O)[O-])cc1 | inactive | –
59 | C#C[C@]1(O)CC[C@H]2[C@@H]3CCC4=CC(=O)CC[C@@H]4[C@H]3CC[C@@]21CC | inactive | –
60 | Cc1ncc(CO)c(C=O)c1O | inactive | –
61 | COc1cc(C(=O)NCc2ccc(OCCN(C)C)cc2)cc(OC)c1OC | inactive | –
62 | Nc1ccc(S(=O)(=O)NCc2ccccc2)cc1 | inactive | –
63 | CCCCCCCCCCCCSCCOCCO | inactive | –
64 | O=C(O)CCNC(=O)c1ccccc1 | inactive | –
65 | OCc1ccccn1 | inactive | –
66 | NS(=O)(=O)c1ccc(Cl)c(S(N)(=O)=O)c1 | inactive | –
67 | CCCN(CCC)S(=O)(=O)c1ccc(C(=O)O)cc1 | inactive | –
68 | CC1CCc2c(N3CCC(O)CC3)c(F)cc3c(=O)c(C(=O)O)cn1c23 (configuration not stated) | inactive | –
69 | CC(=O)NCCCCCC(=O)O | inactive | –

Row | Structure (SMILES) | Potency | activity change, negative = cytotoxic
70 | COc1ccc2c(c1)c1c3n2CCN(C)C3=NCC1 | inactive | –
71 | CCN(CC)CCOc1ccccc1C(=O)CCc1ccccc1 | inactive | –
72 | CCN[C@@H]1C[C@H](N)[C@@H](OC2OC(CN)=CCC2N)[C@H](O)[C@H]1O[C@H]1OC[C@](C)(O)[C@H](NC)[C@H]1O (some centres not stated) | – | 1.01% [at 0.597 µM]
73 | CN(C)CCOC(=O)C(c1ccccc1)C1(O)CCCC1 (configuration not stated) | inactive | –
74 | O=C(O)P(=O)(O)O | inactive | –
75 | CC1(COc2ccc(CC3SC(=O)NC3=O)cc2)CCCCC1 (configuration not stated) | inactive | –
76 | COc1cc(NS(=O)(=O)c2ccc(N)cc2)ncn1 | inactive | –
77 | Cc1ccc(S(=O)(=O)NC(=O)NC2CCCC2)cc1 | inactive | –
78 | O=[N+]([O-])c1cccc(S(=O)(=O)NCCNS(=O)(=O)c2cccc([N+](=O)[O-])c2)c1 | inactive | –
79 | c1ccc(-c2nc[nH]c2-c2ccccc2)cc1 | inactive | –
80 | CCc1ccc(C(=O)C(C)CN2CCCCC2)cc1 (configuration not stated) | inactive | –
81 | C=C[C@@]1(C)CC(=O)[C@]2(O)[C@@]3(C)[C@@H](O)CCC(C)(C)[C@@H]3[C@H](O)[C@H](OC(C)=O)[C@@]2(C)O1 | inactive | –
82 | CN1CCN(C2=Nc3ccccc3Sc3ccc(Cl)cc32)CC1 | inactive | –
83 | CCN(CC)CCNC(=O)COc1ccc(OC)cc1 | inactive | –
84 | CCCCCCCCCCCCCC(=O)OC(C)C | inactive | –
85 | Cc1nc(-c2ccc(Cl)cc2)oc1COC(C)(C)C(=O)O | inactive | –
86 | O=C(O)CCc1nc2ccccc2[nH]1 | inactive | –
87 | CCOc1ccc(NC(C)=O)cc1 | inactive | –
